GPR151 activ: activators of human GPR151; activation, % at 11.2 µM; PathHunter beta-arrestin GPR151 cells, luminescence; 650,000 compounds, 1% hits; Q8TDV0; AID 1508602; in the data active = activation above about 4.9%;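 also: 0% = median of compound wells and 100% = cells with positive control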
MITF inh: human MITF inhibition, primary screen; O75030; AlphaScreen MITF homodimerization, bead proximity signal; inhibition, % at 2.6 µM; 650,000 compounds, 0.91% hits; in the data active = inhibition above about 50%;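 also: 0% = vehicle wells with protein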
Target sequence (O75030 whole entry, looked up): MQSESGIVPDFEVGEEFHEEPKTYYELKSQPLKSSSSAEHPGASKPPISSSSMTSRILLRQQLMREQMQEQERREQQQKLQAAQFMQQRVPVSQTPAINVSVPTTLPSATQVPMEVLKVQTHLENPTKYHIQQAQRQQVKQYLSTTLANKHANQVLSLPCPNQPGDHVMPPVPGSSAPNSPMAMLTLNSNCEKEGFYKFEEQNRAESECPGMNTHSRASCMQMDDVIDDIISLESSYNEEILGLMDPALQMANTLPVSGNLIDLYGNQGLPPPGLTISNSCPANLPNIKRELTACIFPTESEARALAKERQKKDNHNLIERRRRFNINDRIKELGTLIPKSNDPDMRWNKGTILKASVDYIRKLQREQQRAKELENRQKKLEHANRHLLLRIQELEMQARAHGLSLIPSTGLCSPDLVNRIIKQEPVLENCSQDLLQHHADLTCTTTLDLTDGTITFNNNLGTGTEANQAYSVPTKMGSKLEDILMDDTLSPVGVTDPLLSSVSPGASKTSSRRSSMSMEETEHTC
FBW7 act: activators of human E3 ligase FBW7; AlphaScreen FBW7–phospho-cyclin E peptide binding, activator screen; normalized activity (activation), % at 26.1 µM; 650,000 compounds, 0.13% hits; AID 1259310; in the data active = normalized activity above about 1.9%;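 also: purified mutant Fbw7 with reduced substrate affinity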
TEAD-YAP inh: TEAD-YAP interaction inhibition; 640,000 compounds, 1.4% hits; inhibition, % at 9.12 µM; HEK-TIYL cells, TEAD-Gal4/YAP UAS-luciferase luminescence; in the data active = inhibition above about 32%;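 also: 0% = median of test compound wells and 100% = reference inhibitor wells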
Numbers without * were called inactive. Sampled rows, rich in hits. Any-hit rate of the full collection: about 3.5%.

SMILES	GPR151 activ	MITF inh	FBW7 act	TEAD-YAP inh
CCCCNc1nc(SCC(=O)Nc2ccc(OCC)cc2)nc2ccccc12	1	2	0	17
O=C(Nc1nnc(C(F)(F)F)s1)c1ccccc1Oc1ccccc1	1	14	0	-2
O=C1N/C(=C/c2cccc(F)c2)C(=O)N1Cc1ccc(Br)cc1	-1	1	0	55*
COc1ccccc1NC(=O)CCc1nc(-c2ccc(C(C)(C)C)cc2)no1	-2	-1	0	71*
COc1cccc(C(C[N+](=O)[O-])c2c[nH]c3ccccc23)c1OC (configuration not stated)	2	-5	0	14
CCC(C)NS(=O)(=O)c1ccc(Br)cc1 (configuration not stated)	1	8	0	-5
CCN(CC)C(=O)N1c2ccccc2C=Cc2ccccc21	0	-2	0	62*
c1ccc(-n2cnc3c(NCc4nc5ccccc5[nH]4)nc(N4CCc5ccccc5C4)nc32)cc1	1	3	0	-13
CCN1C(=O)/C(=C\c2cc(C)n(-c3ccc(OC)cc3)c2C)C(C(=O)OC)=C1C	-2	76*	0	-6
CN1CCN(c2ccc(-c3nc(NCCN4CCOCC4)c4ncn(-c5ccsc5)c4n3)cc2)CC1	2	-2	0	9
Cc1nc(N)sc1C(=O)N/N=C/c1c(Cl)ccc(Cl)c1Cl	1	15	2.5*	9
COC(=O)Cc1nc(Nc2ccc(F)cc2)c2c(C)c(C)sc2n1	1	24	0	8
O=C(c1ncn[nH]1)N1CCN(c2ccc([N+](=O)[O-])c(NCc3ccc(Cl)cc3)c2)CC1	-1	-333	3.9*	7
CCCC(=O)Nc1ccc(-c2nc3cccnc3s2)cc1	-2	9	0	15
CCC1=Nc2cc(C(=O)NCCCOC)ccc2Sc2ccccc21	1	2	0	57*
FC(F)(F)c1cccc(CNc2nc(Oc3ccccc3)nc3c2ncn3-c2ccsc2)c1	1	-6	0	74*
O=c1c2c(nc3cc(-c4ccco4)[nH]n13)CCS2	-2	89*	0	-29
Cc1ccc(Cl)cc1NC(=O)CSc1nc2ccccc2[nH]1	1	3	0	-8
COc1cc(Nc2cc(N3CCc4ccccc4C3)nc(N)n2)cc(OC)c1OC	3	5	0	37*
CCCCNC(=O)c1cc(-c2cccc(OC)c2)on1	-2	-6	0	-45
O=C(CCc1nnc(Cc2c[nH]c3ccccc23)o1)N1CCCCC1CCc1ccccn1 (configuration not stated)	0	-3	0	-5
Cc1ccc(/C=C2\CS/C(=C\c3ccc(C)o3)C2=O)o1	1	67*	-1	-9
COC(=O)c1ccc(NC(=O)c2cc(OC)c(OC)c(OC)c2)cc1	1	-8	0	59*
CCOc1cc(/C=C(/C#N)C(=O)Nc2ccc(O)cc2)ccc1OC	0	8	0	44*
Cc1cc(C(=O)NN=C2CCN(C)CC2)c2ccccc2n1	-1	1	0	51*
SMILES	GPR151 activ	MITF inh	FBW7 act	TEAD-YAP inh
Cc1cc(Nc2ccc3c(c2)OCO3)nc(Nc2ccccc2)n1	-2	2	0	-54
Nc1c(C(=O)Nc2nccs2)sc2nc3c(cc12)CCCC3	-1	-19	0	77*
CCOc1c(Br)cc(C(=O)OCc2cc(C(=O)OC)c(C)o2)cc1OC	-1	-2	0	17
CC(c1ccc([N+](=O)[O-])cc1)c1nc(-c2ccccn2)no1 (configuration not stated)	0	7	1	67*
Cc1c(C(=O)N2CCCC2)oc2c1-c1nn(CC(=O)NCCCN3CCCC3)cc1CC2	0	-3	0	-9
O=C(CC1Nc2ccccc2NC1=O)Nc1cccc(C(=O)O)c1 (configuration not stated)	-1	36	0	-4
Fc1ccc(CNc2nc(Cc3ccccc3)nc3sc4c(c23)CCCC4)cc1	-1	5	0	0
COc1ccc(C)cc1S(=O)(=O)Nc1cccc(N2CCCCC2=O)c1	-2	-10	0	1
COC(=O)c1cc(C)nc2c1C(=O)C(=O)C=C2N1CCOCC1	1	9	0	41*
COc1cc(Br)c(CN2CCCN(C)CC2)cc1OC	1	11	1	4
CCOc1ccc(C(=O)N2CCCC2C(=O)O)cc1 (configuration not stated)	0	0	0	1
CCCOC(=O)C1=C(C)NC2=C(C(=O)CC(c3ccc(OC)c(OC)c3)C2)C1c1cccc(Br)c1 (configuration not stated)	0	-3	0	38*
CNC(=O)c1ccccc1Nc1cc(Nc2ccc(N3CCOCC3)cc2F)ncc1C(F)(F)F	-3	4	0	67*
